Results from PubChem BioAssay (Tox21).
Where “and” joins values, the source holds several entries; their conditions need not be identical. Identical values can stand only once. Inconclusive results are not listed. Entries that show only a call come without a potency. Some structures have more than one record in an assay (separate samples or runs), and their calls can disagree. Calls of active or inactive are those of the source. Unless noted, calls come from the whole dose curve.

Legend:
[1] = Nuclear factor erythroid 2-related factor 2/antioxidant responsive element (Nrf2/ARE) small molecule agonists: qHTS cell viability counter screen in human keratinocytes (AID 1919968; active = well fitted curve in the direction sought with a large enough effect in the repeat runs; an effect the other way counts as inactive or inconclusive; note: nearly all actives have a fitted effect of over 55% in size)
Method in brief: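 Parallel cytotoxicity read: KeratinoSens HaCaT cells, compound treatment 23 h, viability by CellTiter-Fluor fluorescence 1 h post-reagent.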

[2] = Nuclear factor erythroid 2-related factor 2/antioxidant responsive element (Nrf2/ARE) small molecule agonists: luciferase reporter gene qHTS assay in human keratinocytes (AID 1919969); note: nearly all actives have a fitted effect of over 35% in size; note: potency is the fitted concentration of half-maximal effect
[3] = target: Gonadotropin-releasing hormone receptor (Homo sapiens) (UniProt P30968); test: Human gonadotropin-releasing hormone receptor (GnRHR) small molecule agonists, calcium flux assay in GnRHR-HEK293 cells (AID 1920063); note: nearly all actives have a fitted effect of over 35% in size
Method in brief: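 Calcium flux, agonist mode, human GnRHR stably integrated in HEK293; dye 1 h at 37 C before compound; Ex/Em=480/540 kinetic read, 3 min; 15 concentrations, triplicate.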

[4] = target: KiSS-1 receptor (Homo sapiens) (UniProt Q969F8); test: Human kisspeptin (KISS1R) small molecule agonists, calcium flux assay in KISS1R-HEK293 cells (AID 1920064; active = well fitted curve in the direction sought with a large enough effect in the repeat runs; an effect the other way counts as inactive or inconclusive)
Method in brief: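 Triplicate 15-concentration series were applied to dye-loaded human KISS1R HEK293 cells, and agonist-evoked calcium fluorescence was captured for 3 min.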

[5] = G protein-coupled receptor (GPCR) small molecule agonists, calcium flux assay: HEK293 wild type cell line counter screen (AID 1920065)
Method in brief: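 Non-specific calcium responders were flagged by adding DMSO-dissolved compounds to dye-loaded cells and reading 480/540 nm fluorescence each second for 3 min; ATP served as positive control.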

[6] = p53 small molecule agonists, cell-based qHTS assay with human liver microsomes (AID 1963577); note: potency is the fitted concentration of half-maximal effect
Method in brief: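 Compounds act here after metabolic activation: human liver microsomes and NADPH, both at 0.5 mg/mL final, were co-added to p53RE-bla cells. Incubation ran 16 h at 37 C, followed by LiveBLAzer detection.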

[7] = p53 small molecule agonists, cell-based qHTS assay with human liver microsomes: qHTS cell viability counter screen (AID 1963579); note: nearly all actives have a fitted effect of over 45% in size
Method in brief: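 Cells carrying the p53 response-element beta-lactamase reporter are treated for 16 h at 37 C with test compounds in the presence of human liver microsomes and NADPH (both 0.5 mg/mL final); ATP-based CellTiter-Glo luminescence then reports viability.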

[8] = p53 small molecule agonists, cell-based qHTS assay with rat liver microsomes: qHTS cell viability counter screen (AID 1963580); note: nearly all actives have a fitted effect of over 45% in size
Method in brief: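 Rat liver microsome (0.5 mg/mL final) and NADPH (0.5 mg/mL final) co-incubation with compounds for 16 h at 37 C on HCT-116 p53RE-bla cells; cytotoxicity taken from intracellular ATP luminescence.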

[9] = p53 small molecule agonists, cell-based qHTS assay: qHTS cell viability counter screen (AID 1963581); note: nearly all actives have a fitted effect of over 45% in size
Method in brief: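 Multiplexed with the reporter read, a CellTiter-Glo step (30 min, room temperature) gauges ATP-based viability of HCT-116 p53RE-bla cells after 16 h compound incubation at 37 C.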

[10] = p53 small molecule agonists, cell-based qHTS assay (AID 1963582; active = well fitted activation curve with a large enough effect in the signal ratio in the repeat runs, not every such curve was filed as active; the % refers to the signal ratio)
Method in brief: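 Beta-lactamase reporter cells (p53RE-bla) treated with compounds for 16 h at 37 C; FRET substrate, 2 h, room temperature; fluorescence intensity.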

[11] = target: 5-hydroxytryptamine receptor 2A (Homo sapiens) (UniProt P28223); test: 5-hydroxytryptamine receptor 2A (HTR2A) small molecule antagonists, cell-based qHTS assay (AID 1963586); note: nearly all actives have a fitted effect of over 45% in size
Method in brief: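 CHO cells stably expressing human HTR2A were plated for 18 h at 37 C, then loaded with calcium dye for 1 h. Compounds were preincubated 5 min at room temperature before DOI (4 nM solution) was added. Kinetic fluorescence was read for 3 min.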

[12] = target: 5-hydroxytryptamine receptor 2A (Homo sapiens) (UniProt P28223); test: 5-hydroxytryptamine receptor 2A (HTR2A) small molecule agonists, cell-based qHTS assay (AID 1963587); note: nearly all actives have a fitted effect of over 30% in size
Method in brief: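 Kinetic calcium-flux fluorescence (2 min, 1 sec intervals) after compound addition in agonist mode. HTR2A-CHO cells were cultured 18 h, then dye-loaded 1 h at 37 C.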

[13] = target: Muscarinic acetylcholine receptor M1 (Homo sapiens) (UniProt P11229); test: Cholinergic receptor muscarinic 1 (CHRM1) small molecule antagonists, cell-based qHTS assay (AID 1963588); note: nearly all actives have a fitted effect of over 40% in size; note: potency is the fitted concentration of half-maximal effect
Method in brief: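 Compounds were tested at 15 concentrations in three independent runs. Dye-loaded CHRM1-CHO cells were exposed 5 min at room temperature before stimulation by acetylcholine added at 50nM. Intracellular calcium was read kinetically on FDSS for 3 min.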

[14] = target: Muscarinic acetylcholine receptor M1 (Homo sapiens) (UniProt P11229); test: Cholinergic receptor muscarinic 1 (CHRM1) small molecule agonists, cell-based qHTS assay (AID 1963589); note: nearly all actives have a fitted effect of over 35% in size; note: potency is the fitted concentration of half-maximal effect
Method in brief: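 qHTS, 15-point titration, 3 independent runs: compounds pin-transferred onto dye-loaded CHRM1-CHO cells (human M1), calcium fluorescence followed every second to detect agonism.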

[15] = cAMP Responsive Elements (CRE) small molecule agonists, cell-based qHTS assay (AID 1963590)
Method in brief: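 Quantitative HTS for CRE agonists: HEK 293T CRE-bla cells, overnight plating, 3 h compound incubation at 37 C/5% CO2, then 2 h room-temperature LiveBLAzer B/G FRET substrate loading.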

[16] = cAMP Responsive Elements (CRE) small molecule antagonists, cell-based qHTS assay (AID 1963591; active = well fitted inhibition curve with a large enough effect in the signal ratio in the repeat runs, not every such curve was filed as active; the % refers to the signal ratio)
Method in brief: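 Fluorescence intensity from cleaved LiveBLAzer B/G substrate (2 h, room temperature) quantified CRE-bla activity in HEK 293T cells exposed 3 h to compound with 0.25 uM final NKH477.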

[17] = target: Beta-2 adrenergic receptor (Homo sapiens) (UniProt P07550); test: Adrenergic beta2 receptor (ADRB2) small molecule agonists, cell-based qHTS assay (AID 1963593);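 note: CHO cells stably overexpressing human ADRB2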
Method in brief: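 CHO cells stably over-expressing ADRB2 were plated overnight at 37C, then dosed with compounds plus a stimulation mix containing 100uM IBMX and 25uM Ro-20-1724 for 0.5hr at room temperature. cAMP was measured by HTRF competition, 1hr.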

[18] = target: D(2) dopamine receptor (Homo sapiens) (UniProt P14416); test: Dopamine D2 receptor (DRD2) small molecule agonists, cell-based qHTS assay (AID 1963594); note: nearly all actives have a fitted effect of over 35% in size
Method in brief: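 cAMP accumulation in DRD2-HEK293 cells measured by HTRF after 1 h detection; compounds added 10 min before NKH477 (200nM […]) forskolin-analogue stimulation, 30 min at room temperature, with Ro20-1724 present at 0.1 mM final.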

[19] = target: D(2) dopamine receptor (Homo sapiens) (UniProt P14416); test: Dopamine D2 receptor (DRD2) small molecule antagonists, cell-based qHTS assay (AID 1963595; active = well fitted inhibition curve with a large enough effect in the signal ratio in the repeat runs, with a control signal flat; the % refers to the signal ratio)
Method in brief: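 HTRF cAMP read-out at 665 and 620 nm emission (340 nm excitation). Antagonist mode: compounds were tested against 12 nM quinpirole in DRD2-HEK293 cells, with 200 nM NKH477 raising cAMP and 0.1 mM Ro20-1724 blocking its breakdown.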

[20] = target: Beta-2 adrenergic receptor (Homo sapiens) (UniProt P07550); test: Adrenergic beta2 receptor (ADRB2) small molecule antagonists, cell-based qHTS assay (AID 1963592); note: series mostly up to about 92 µM; nearly all actives have a fitted effect of over 50% in size
Method in brief: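 Assay format: CHO-ADRB2 cells, 18-20hr seeding at 37C/5% CO2, then compound plus 1nM isoproterenol agonist mix for 0.5hr RT. Homogeneous time-resolved fluorescence cAMP detection after 1hr, expressed as 665/615 nm ratio.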

Chain of Muscarinic acetylcholine receptor M1 (Homo sapiens) (P11229 whole entry, looked up): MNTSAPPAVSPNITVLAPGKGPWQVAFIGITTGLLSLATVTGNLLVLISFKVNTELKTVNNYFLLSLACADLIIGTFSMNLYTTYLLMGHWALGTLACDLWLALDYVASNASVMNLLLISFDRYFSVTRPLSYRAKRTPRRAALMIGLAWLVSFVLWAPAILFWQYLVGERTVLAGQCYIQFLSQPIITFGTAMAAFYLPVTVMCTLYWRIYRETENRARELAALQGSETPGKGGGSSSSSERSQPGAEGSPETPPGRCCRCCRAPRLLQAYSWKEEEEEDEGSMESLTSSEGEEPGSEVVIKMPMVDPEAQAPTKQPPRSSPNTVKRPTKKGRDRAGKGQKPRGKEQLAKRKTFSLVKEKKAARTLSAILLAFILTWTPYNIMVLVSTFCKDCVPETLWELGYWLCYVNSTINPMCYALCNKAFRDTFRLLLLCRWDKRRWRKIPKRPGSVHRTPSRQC
Chain of 5-hydroxytryptamine receptor 2A (Homo sapiens) (P28223 whole entry, looked up): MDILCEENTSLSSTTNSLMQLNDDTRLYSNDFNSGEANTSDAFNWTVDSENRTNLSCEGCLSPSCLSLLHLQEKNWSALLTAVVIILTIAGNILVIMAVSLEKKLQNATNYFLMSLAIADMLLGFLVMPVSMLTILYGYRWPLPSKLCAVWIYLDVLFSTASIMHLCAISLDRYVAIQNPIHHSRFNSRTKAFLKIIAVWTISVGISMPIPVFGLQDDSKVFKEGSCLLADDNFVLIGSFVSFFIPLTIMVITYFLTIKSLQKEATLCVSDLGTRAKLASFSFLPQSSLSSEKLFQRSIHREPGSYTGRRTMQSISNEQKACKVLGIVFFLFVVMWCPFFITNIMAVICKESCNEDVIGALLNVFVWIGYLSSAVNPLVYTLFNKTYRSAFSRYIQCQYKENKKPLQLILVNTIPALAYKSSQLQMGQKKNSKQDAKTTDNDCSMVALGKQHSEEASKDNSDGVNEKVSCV
Chain of Beta-2 adrenergic receptor (Homo sapiens) (P07550 whole entry, looked up): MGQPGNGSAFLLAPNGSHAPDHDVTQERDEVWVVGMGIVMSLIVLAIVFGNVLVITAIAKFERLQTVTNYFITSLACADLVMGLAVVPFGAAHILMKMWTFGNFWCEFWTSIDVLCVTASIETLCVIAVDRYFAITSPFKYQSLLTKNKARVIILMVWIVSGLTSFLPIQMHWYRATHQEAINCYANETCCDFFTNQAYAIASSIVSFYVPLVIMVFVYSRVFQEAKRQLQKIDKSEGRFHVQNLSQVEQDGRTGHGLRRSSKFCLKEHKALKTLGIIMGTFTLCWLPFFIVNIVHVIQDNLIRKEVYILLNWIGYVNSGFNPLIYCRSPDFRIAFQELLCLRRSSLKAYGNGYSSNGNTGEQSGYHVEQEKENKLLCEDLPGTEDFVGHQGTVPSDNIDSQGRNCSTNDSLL
Chain of Gonadotropin-releasing hormone receptor (Homo sapiens) (P30968 whole entry, looked up): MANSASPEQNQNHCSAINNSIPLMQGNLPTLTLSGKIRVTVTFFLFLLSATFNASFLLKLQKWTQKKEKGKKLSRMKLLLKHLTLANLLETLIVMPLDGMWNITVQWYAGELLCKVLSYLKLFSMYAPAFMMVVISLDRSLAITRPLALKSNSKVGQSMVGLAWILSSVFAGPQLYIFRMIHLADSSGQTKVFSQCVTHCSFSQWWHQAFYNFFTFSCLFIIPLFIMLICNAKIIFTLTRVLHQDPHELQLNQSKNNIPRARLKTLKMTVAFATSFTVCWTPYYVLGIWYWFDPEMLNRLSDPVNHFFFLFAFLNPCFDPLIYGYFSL
Chain of KiSS-1 receptor (Homo sapiens) (Q969F8 whole entry, looked up): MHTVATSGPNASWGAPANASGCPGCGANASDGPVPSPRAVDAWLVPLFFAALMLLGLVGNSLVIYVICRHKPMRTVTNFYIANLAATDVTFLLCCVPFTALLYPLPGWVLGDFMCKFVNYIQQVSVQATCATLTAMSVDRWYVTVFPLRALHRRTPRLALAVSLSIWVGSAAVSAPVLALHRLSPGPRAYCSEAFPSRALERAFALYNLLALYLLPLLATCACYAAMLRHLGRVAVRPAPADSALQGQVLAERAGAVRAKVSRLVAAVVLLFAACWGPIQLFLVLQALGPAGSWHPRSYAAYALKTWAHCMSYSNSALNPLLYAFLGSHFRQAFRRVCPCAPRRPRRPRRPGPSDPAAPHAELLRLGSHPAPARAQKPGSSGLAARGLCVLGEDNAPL
Chain of D(2) dopamine receptor (Homo sapiens) (P14416 whole entry, looked up): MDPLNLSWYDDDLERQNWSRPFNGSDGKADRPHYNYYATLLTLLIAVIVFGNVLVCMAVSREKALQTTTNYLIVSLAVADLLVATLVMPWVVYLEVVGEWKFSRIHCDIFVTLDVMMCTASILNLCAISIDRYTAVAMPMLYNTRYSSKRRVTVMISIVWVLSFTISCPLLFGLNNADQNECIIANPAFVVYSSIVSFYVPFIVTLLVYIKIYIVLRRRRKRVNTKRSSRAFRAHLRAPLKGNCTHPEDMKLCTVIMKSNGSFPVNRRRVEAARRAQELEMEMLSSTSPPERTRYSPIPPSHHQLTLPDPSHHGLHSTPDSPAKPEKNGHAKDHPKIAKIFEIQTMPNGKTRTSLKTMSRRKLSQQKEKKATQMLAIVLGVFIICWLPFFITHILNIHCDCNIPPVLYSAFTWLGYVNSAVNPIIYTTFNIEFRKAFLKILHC

SMILES | Potency [1] | Potency [2] | Potency [3] | Potency [4] | Potency [5] | Potency [6] | Potency [7] | Potency [8] | Potency [9] | Potency [10] | Potency [11] | Potency [12] | Potency [13] | Potency [14] | Potency [15] | Potency [16] | Potency [17] | Potency [18] | Potency [19] | Potency [20]
CCN(CC)C(=O)/C(Cl)=C(\C)OP(=O)(OC)OC | inactive | inactive | inactive | inactive | inactive | 1.86 µM (active) and 9.13 µM (active) | inactive | inactive | inactive | inactive | inactive | inactive | inactive | inactive | inactive | inactive | inactive | inactive | inactive | –
CN(C)NC(=O)CCC(=O)O | inactive | inactive | inactive | inactive | inactive | inactive | – | inactive | – | inactive | inactive | inactive | inactive | inactive | inactive | inactive | inactive | inactive | inactive | inactive
Oc1ccc(Cl)cc1Cl | inactive | inactive | inactive | inactive | inactive | inactive | – | inactive | inactive | inactive | inactive | inactive | – | inactive | inactive | inactive | inactive | inactive | inactive | inactive
C=CCCC#N | inactive | inactive | inactive | inactive | inactive | inactive | – | inactive | inactive | inactive | inactive | inactive | inactive | inactive | inactive | inactive | – | inactive | inactive | –
O=c1[nH]c2ccccc2c(=O)o1 | inactive | inactive | inactive | inactive | inactive | inactive | inactive | inactive | inactive | inactive | inactive | inactive | inactive | inactive | inactive | inactive | inactive | inactive | inactive | inactive
CC(C)(O)C(Cl)(Cl)Cl | inactive | inactive | inactive | inactive | inactive | inactive | inactive | inactive | inactive | inactive | inactive | inactive | inactive | inactive | inactive | inactive | – | inactive | – | inactive
C=CCN1CC[C@]23CCCC[C@H]2[C@H]1Cc1ccc(O)cc13 | inactive | inactive | inactive | inactive | inactive | inactive | – | inactive | inactive | inactive | inactive | inactive | inactive | inactive | inactive | – | – | inactive | inactive | inactive
CCCC[N+]1(C)CCCC1 | inactive | inactive and 54.8 µM (active) | inactive | inactive | inactive | inactive | – | inactive | inactive | inactive | inactive | – | inactive and 5.98 µM (active) and 4.27 µM (active) | – | – | inactive | – | inactive | inactive | inactive
CCCC[N+]1(C)CCCC1 (tested in a mixture with another compound) | inactive | inactive | inactive | inactive | inactive | inactive | inactive | inactive | inactive | inactive | inactive | inactive | 9.54 µM (active) | 4.96 µM (active) | inactive | inactive | inactive | – | inactive | inactive
CC1(C)[C@H](C(=O)O[C@H](C#N)c2cccc(Oc3ccccc3)c2)[C@@H]1/C=C(\Cl)C(F)(F)F | inactive | inactive | inactive | inactive | inactive | inactive | – | inactive | inactive | inactive | inactive | inactive | inactive | inactive | – | – | inactive | inactive | inactive | inactive
Cl/C=C\C[N+]12CN3CN(CN(C3)C1)C2 | inactive | 68.6 µM (active) | inactive | inactive | inactive | inactive | inactive | inactive | inactive | inactive | inactive | inactive | inactive | inactive | inactive | inactive | inactive | inactive | inactive | inactive
O=C(O)C1C(C(=O)O)C2(Cl)C(Cl)=C(Cl)C1(Cl)C2(Cl)Cl (stereo unspecified) | inactive | inactive | inactive | inactive | inactive | inactive | – | inactive | inactive | inactive | inactive | – | inactive | inactive | inactive | inactive | inactive | inactive | inactive | inactive
CCN(CC)CCO | inactive | inactive | inactive | inactive | inactive | inactive | inactive | inactive | inactive | inactive | inactive | inactive | inactive | inactive | inactive | inactive | – | inactive | inactive | inactive
O=P(Oc1ccccc1)(Oc1ccccc1)Oc1ccccc1 | inactive | 60.8 µM (active) and inactive | inactive | inactive | inactive | inactive | inactive | inactive | inactive | – | – | inactive | inactive | inactive | inactive | inactive | – | inactive | inactive | –
